The panel holds about 83,000 compounds, 20% with a hit somewhere; the sample as a whole holds those more often.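 48-hour exposure, single concentration, 96-well plates; percent growth endpoint where 0 means no net growth. Active: below 10.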 The source made the active and inactive calls.

This test relates to NCI-H226 lung. Nature of the test: NCI-60 one-dose screen, 48 h (100 = growth as untreated, 0 = no growth, -100 = all killed). As to conditions: 10 µM unless noted.
Take `COC(=O)C[C@](O)(CCCC(C)(C)O)C(=O)O[C@H]1C(OC)=C[C@@]23CCCN2CCc2cc4c(cc2[C@@H]13)OCO4`: the growth is -21.4% (active).
In the case of `COc1cc(/C=C2\C(=N)N=C(SCc3nc4ccccc4[nH]3)NC2=O)ccc1O` it was 92.8% (inactive).
Consider `N/C(=N\N=C\c1ccc([N+](=O)[O-])cc1)c1c(N)nc(=S)[nH]c1-c1ccc(Cl)cc1Cl`, for which the growth was 82.1% (inactive).
Take `CC1(c2cc3cc(Cl)ccc3oc2=O)NC(=O)c2c(/C=C/C(=O)OC3CC4CCC3(C)C4(C)C)cccc2N1` (configuration not stated): the growth was 67% (inactive).
`O=C(N=Nc1c(O)[nH]c2ccc(Cl)cc12)c1ccc2nc(-c3ccccc3)[nH]c2c1`: the growth is 91.1% (inactive).
For the compound `O=C(O)c1cccc(-c2ccc(/C=N/NC(=O)c3[nH]c4ccc(Br)cc4c3-c3ccccc3)o2)c1`, the growth is 87.9% (inactive).
Turning to `CC1(C)CC[C@]2(C(=O)Nc3ccccc3)CC[C@]3(C)C(=CCC4[C@@]5(C)C[C@@H](O)[C@H](O)[C@@](C)(CO)C5CC[C@]43C)C2C1` (some centres not stated), the growth was 54.3% (inactive).
For `O=c1[nH]c2ccccc2cc1CSc1cccc(Nc2nccc(-c3ccc4ccccc4c3)n2)c1` the value was 80.7% (inactive).
Regarding `Clc1cccc(N/N=C/c2c[nH]c3ccc(Br)cc23)n1`, the growth is 22.4% (inactive).
Turning to `CSc1ccc(NC(=O)c2ccc3nnn(/C(C#N)=C/c4ccccn4)c3c2)cc1`, the growth was -94.9% (active).
In the case of `Cc1c(C(=O)NNC(=O)c2ccc(Cl)cc2)nnn1-c1ccc(Cl)cc1` it was 95.3% (inactive).
As for `CN(C)c1nc(NCCNS(=O)(=O)c2ccc(C(=O)/C=C/c3ccc(F)cc3)cc2)nc(Nc2ccc(F)cc2)n1`, the growth was -74.4% (active).

For the origin of these results see PubChem BioAssay (NCI).
